Data on eleven compounds can be found in ChEMBL document CHEMBL3988442, “University of Dundee, Small-Polar-MMV Screening Library” (2021).

What all share (parameters): scale not given: direction of the effect not stated beside the values
For assay [1], the target named is Protein translocase subunit SecA (Escherichia coli (strain K12)) (UniProt P10408). The experiment in a line: Assay to Identify E. coli SecA ATPase Inhibitors. In kind it is functional. Conditions: 30 µM.
Assay [2] has as its target T1, Ubiquitin-activating enzyme e1, putative (Leishmania donovani (strain BPK282A1)) (UniProt E9BSI1).
T1 sequence (whole entry): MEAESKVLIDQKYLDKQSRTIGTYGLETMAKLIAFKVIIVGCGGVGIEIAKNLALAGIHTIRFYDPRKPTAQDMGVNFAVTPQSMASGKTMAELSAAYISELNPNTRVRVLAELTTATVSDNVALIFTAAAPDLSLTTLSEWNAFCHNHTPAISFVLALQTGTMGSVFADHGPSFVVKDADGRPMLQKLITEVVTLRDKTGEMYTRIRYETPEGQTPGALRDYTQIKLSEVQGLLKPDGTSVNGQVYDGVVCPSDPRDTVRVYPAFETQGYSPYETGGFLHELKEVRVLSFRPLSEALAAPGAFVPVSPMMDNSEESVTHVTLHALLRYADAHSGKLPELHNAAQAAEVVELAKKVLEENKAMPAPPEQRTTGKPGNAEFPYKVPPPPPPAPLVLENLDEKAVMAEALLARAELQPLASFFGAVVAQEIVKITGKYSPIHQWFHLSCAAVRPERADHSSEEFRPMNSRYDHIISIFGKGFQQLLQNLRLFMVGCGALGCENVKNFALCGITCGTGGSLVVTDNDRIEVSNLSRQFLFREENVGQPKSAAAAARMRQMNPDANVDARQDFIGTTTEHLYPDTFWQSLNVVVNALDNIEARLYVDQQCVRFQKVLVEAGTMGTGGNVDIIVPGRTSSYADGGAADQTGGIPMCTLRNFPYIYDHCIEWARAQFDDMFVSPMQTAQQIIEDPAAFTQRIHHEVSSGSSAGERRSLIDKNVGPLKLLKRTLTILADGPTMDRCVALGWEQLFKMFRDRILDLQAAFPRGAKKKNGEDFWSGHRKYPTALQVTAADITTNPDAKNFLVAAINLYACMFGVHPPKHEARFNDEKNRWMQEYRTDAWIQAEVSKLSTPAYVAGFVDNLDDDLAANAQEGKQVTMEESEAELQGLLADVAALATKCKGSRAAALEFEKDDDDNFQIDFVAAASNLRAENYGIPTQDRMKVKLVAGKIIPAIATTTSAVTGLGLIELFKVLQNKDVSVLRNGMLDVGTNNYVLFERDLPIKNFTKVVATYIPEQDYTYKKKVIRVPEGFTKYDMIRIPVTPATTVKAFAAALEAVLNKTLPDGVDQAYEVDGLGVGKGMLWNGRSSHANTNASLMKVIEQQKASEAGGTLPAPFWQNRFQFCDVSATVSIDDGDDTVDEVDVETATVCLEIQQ
The assay is described as follows: Leishmania donovani Ubiquitin Activating Enzyme (LdE1). In kind it is functional. Conditions: 30 µM.

The target of assay [3] is AMP-activated protein kinase, AMPK (Homo sapiens) (UniProt P54646+O43741+P54619+Q9UGJ0+Q9Y478+Q13131+Q9UGI9). The experiment in a line: AMP-dependent Kinase enzyme assay. An in vitro enzyme assay that detects ADP turnover that is directly proportional to AMPK activity. This uses naive AMPK that is activated during the assay with MK-8722. In kind it is functional. Conditions: 30 µM.

The target of assay [4] is Sialic acid-binding Ig-like lectin 9 (Homo sapiens) (UniProt Q9Y336). The assay is described as follows: Hs-Siglec9 ALPHAscreen SOP 20170721. The following applies: 10 µM. For orientation: In Alpha technology, singlet oxygen from a donor bead excites a nearby acceptor bead.
For the next assay, the system named is Trypanosoma cruzi. The experiment in a line: Trypanosoma cruzi phosphomannomutase and mannose-1-phosphate guanylyltransferase assay. The format is functional. Conditions: 10 µM.
Assay [5] deals with T2, Arginase-2, mitochondrial (Homo sapiens) (UniProt P78540).
T2 sequence (whole entry): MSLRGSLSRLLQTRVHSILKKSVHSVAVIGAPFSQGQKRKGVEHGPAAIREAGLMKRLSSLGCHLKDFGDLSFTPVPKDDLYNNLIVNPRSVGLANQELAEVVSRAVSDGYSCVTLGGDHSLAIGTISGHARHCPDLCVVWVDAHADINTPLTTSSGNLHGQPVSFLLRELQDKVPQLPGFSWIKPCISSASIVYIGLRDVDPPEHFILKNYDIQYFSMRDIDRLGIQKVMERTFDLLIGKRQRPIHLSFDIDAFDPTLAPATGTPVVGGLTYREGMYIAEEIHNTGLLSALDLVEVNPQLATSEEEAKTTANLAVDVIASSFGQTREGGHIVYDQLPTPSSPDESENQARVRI
The experiment in a line: in vitro enzyme assay to detect the production of urea directly proportional to the activity of Arginase II. Note: in the data most compounds retested in dose-response had high values. In kind it is functional. The following applies: 33.3 µM.

Assay [6] concerns the target T3, Proteasome subunit beta (Trypanosoma cruzi) (UniProt O96673).
T3 sequence (whole entry): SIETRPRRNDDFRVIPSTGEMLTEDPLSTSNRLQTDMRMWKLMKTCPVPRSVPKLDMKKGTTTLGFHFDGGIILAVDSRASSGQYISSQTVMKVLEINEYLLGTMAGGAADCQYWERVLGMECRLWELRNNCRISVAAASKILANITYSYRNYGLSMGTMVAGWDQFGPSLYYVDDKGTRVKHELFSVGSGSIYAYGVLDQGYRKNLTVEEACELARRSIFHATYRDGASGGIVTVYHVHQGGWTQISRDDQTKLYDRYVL
The assay is described as follows: Trypanosoma cruzi proteasome chymotrypsin-like activity (TcProtChymo) assay. Note: in the data most compounds retested in dose-response had high values. The following applies: 9.37 µM. In kind it is functional.

The species named for the next assay is Homo sapiens. The experiment in a line: To identify inhibition of the IFN signalling (Jak-Stat) pathway via expression of an eGFP reporter gene under the control of an IFN-stimulated response element (ISRE) containing MxA promoter. In kind it is functional. The following applies: 30 µM. (A reporter such as luciferase makes a cellular process visible.)
For assay [7], the target named is T4, Tyrosyl-tRNA synthetase, putative (Trypanosoma cruzi (strain CL Brener)) (UniProt Q4DSP6).
T4 sequence (whole entry): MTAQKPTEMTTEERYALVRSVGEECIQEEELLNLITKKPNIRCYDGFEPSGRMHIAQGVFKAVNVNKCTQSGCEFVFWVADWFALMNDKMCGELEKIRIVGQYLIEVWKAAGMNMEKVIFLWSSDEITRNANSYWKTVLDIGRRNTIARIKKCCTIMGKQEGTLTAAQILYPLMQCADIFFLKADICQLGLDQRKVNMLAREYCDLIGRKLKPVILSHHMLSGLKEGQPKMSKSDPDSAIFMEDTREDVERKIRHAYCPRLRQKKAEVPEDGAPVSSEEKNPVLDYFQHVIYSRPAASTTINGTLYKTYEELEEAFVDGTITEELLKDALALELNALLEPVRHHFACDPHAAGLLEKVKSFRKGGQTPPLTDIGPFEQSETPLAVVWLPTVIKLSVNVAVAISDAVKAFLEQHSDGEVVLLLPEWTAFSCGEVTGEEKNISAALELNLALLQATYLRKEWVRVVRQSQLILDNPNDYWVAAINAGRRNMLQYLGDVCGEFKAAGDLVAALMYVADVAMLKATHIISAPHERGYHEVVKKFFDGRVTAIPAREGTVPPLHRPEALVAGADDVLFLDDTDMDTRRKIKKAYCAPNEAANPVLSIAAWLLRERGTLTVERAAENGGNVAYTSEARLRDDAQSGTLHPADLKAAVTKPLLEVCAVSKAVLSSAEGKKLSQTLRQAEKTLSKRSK
The assay is described as follows: Trypanosoma cruzi tyrosyl tRNA synthetase (TcYRS) _High Tyrosine SOP. Note: in the data most compounds retested in dose-response had high values. The format is functional. The following applies: 30 µM.

For assay [8], the target named is T4, Tyrosyl-tRNA synthetase, putative (Trypanosoma cruzi (strain CL Brener)). The assay is described as follows: Trypanosoma cruzi tyrosyl tRNA synthetase (TcYRS) SOP. In kind it is functional. The following applies: 30 µM.
For assay [9], the target named is Chromo domain-containing protein 1 (Saccharomyces cerevisiae (strain ATCC 204508 / S288c) (Baker's yeast)) (UniProt P32657). The assay is described as follows: ScCHD-1 Enzyme Inhibition Assay. Note: in the data most compounds retested in dose-response had high values. The format is functional. The following applies: 30 µM.

For some of these results: Results with a measured potency or affinity are listed apart.

Chain of Sialic acid-binding Ig-like lectin 9 (Homo sapiens) (Q9Y336 whole entry): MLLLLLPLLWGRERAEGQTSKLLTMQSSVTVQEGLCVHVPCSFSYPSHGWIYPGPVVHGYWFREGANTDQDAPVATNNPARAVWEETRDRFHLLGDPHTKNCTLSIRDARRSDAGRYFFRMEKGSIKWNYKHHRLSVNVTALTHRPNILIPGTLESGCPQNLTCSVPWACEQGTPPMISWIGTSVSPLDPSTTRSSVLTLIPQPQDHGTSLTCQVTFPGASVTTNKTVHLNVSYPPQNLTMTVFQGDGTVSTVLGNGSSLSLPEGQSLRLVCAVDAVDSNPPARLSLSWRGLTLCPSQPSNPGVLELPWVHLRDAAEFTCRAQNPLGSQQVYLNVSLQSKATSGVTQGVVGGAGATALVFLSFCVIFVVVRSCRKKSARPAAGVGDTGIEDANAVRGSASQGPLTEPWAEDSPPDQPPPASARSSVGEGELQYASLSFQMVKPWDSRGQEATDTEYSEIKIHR
Chain of Chromo domain-containing protein 1 (Saccharomyces cerevisiae (strain ATCC 204508 / S288c) (Baker's yeast)) (P32657 whole entry, the tested form may be a part): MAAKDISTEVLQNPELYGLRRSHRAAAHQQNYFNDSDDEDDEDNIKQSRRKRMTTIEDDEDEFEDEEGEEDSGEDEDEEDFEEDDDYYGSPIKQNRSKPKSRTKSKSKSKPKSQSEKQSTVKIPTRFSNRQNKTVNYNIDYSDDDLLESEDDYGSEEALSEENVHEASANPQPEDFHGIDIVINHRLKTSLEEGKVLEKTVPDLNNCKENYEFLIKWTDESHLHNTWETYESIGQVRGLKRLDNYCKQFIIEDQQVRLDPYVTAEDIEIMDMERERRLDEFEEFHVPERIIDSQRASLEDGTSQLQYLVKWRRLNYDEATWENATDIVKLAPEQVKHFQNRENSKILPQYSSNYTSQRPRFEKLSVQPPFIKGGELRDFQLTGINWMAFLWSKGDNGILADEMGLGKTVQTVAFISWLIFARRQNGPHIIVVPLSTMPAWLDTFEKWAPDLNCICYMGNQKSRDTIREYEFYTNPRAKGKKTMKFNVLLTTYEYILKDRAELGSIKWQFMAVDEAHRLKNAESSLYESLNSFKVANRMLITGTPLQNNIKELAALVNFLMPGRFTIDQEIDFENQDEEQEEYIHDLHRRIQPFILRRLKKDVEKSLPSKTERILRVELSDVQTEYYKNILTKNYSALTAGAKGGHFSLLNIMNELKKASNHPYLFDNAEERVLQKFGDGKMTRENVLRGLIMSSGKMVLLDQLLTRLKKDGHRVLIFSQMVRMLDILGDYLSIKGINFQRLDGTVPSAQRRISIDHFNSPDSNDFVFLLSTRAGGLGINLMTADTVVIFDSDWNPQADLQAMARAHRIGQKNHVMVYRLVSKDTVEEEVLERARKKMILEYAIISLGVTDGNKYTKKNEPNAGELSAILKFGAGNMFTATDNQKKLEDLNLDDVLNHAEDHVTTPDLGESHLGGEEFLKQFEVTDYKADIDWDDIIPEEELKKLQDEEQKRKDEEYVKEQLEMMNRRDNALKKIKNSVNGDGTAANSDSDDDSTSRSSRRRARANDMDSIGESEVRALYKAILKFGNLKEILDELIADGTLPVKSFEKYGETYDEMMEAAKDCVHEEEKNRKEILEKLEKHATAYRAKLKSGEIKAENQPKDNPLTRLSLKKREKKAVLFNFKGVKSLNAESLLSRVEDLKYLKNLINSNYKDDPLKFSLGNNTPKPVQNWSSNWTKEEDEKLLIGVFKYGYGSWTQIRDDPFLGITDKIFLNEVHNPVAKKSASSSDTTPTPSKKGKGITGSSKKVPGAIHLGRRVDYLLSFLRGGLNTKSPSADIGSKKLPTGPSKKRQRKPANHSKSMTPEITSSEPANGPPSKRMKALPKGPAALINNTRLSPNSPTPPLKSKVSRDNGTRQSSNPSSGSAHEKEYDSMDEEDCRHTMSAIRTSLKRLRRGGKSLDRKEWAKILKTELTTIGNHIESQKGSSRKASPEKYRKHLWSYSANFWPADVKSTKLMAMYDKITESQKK
Chain of Protein translocase subunit SecA (Escherichia coli (strain K12)) (P10408 whole entry): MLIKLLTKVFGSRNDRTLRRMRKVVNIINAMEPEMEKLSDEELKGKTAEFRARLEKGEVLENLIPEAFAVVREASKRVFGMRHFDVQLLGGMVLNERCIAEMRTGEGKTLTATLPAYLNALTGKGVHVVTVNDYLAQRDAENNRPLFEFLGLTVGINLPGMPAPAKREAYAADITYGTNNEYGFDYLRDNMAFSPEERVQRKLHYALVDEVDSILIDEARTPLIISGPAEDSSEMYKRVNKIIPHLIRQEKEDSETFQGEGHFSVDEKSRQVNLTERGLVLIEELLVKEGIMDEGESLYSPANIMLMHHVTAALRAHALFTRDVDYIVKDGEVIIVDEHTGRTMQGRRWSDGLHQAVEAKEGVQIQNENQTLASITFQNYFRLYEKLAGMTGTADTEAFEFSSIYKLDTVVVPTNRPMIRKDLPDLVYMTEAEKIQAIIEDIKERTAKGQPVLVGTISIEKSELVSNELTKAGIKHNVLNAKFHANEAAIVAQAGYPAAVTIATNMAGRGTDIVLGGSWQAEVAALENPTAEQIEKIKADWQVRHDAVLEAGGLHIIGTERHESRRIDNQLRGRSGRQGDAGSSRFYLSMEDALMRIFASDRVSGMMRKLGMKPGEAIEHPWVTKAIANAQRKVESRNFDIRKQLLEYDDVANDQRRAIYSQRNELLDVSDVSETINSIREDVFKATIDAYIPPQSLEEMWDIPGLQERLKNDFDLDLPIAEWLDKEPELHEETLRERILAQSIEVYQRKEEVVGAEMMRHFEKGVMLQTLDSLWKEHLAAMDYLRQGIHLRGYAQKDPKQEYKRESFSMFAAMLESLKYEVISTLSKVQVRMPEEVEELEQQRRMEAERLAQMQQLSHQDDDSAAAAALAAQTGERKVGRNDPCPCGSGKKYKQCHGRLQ

`O=C(NCCN1CCCc2ccccc21)c1scnc1Cl`: the Percent Effect in assay [1] is -4.96%; in [2] it was 2.63%; in assay [3], 0.379%; in assay [4] it was -2.42%; in the assay on Trypanosoma cruzi, 2.52%; in assay [5] it was -0.719%. Besides, the Percent Effect in assay [6] is 2.96%; in the assay listed under Homo sapiens, -9.38%; in [7] it was 7.39%; in assay [8] it was 1.24%; in assay [9], 3.5%.
Take `N#Cc1cccc(S(=O)(=O)NC(=O)COC2CCCC2)c1`: the Percent Effect in [1] is -0.529%; in assay [2] it was 26%; in [3], -4.75%; in assay [4], -1.76%; with Trypanosoma cruzi, 1.31%; in assay [5] it was 1.07%. The Percent Effect is 11.3% in assay [6]; 0.622% in the assay listed under Homo sapiens; 7.77% in assay [7]; 21.9% in assay [8]; -7.26% in assay [9].
In the case of `Cc1cc(C)n(CC2CN(CCOc3cccc(F)c3)CCO2)n1` (stereo unspecified), the Percent Effect in assay [1] is -4.88%; in [2], 7.89%; in assay [3] it was 0.382%; in [4], 4.47%; with Trypanosoma cruzi it was 1.59%; in assay [5] it was -3.24%. The Percent Effect in assay [6] is 1.1%; in the assay listed under Homo sapiens it was 24.5%; in [7], 4.43%; in assay [8] it was 16.1%; in assay [9], -3.81%.
In the case of `CC(=O)N1CCN(CC2CCOc3ccccc3C2)CC1` (stereo unspecified), the Percent Effect in [1] is -5.96%; in assay [2], -1.39%; in assay [3] it was -8.25%; in assay [4], 5.04%; in the assay on Trypanosoma cruzi, -5.34%; in assay [5], 0.883%. Further, the Percent Effect in [6] was 14.6%; in the assay filed under Homo sapiens, -1.92%; in assay [7] it was 1.05%; in [8], -7.69%; in assay [9] it was -1.42%.
In the case of `CC(=O)N1CCCC1c1nccnc1Nc1cccc(C)n1` (stereo unspecified), the Percent Effect in assay [1] was -1.59%; in assay [2], -5.33%; in assay [3], 11.9%; in [4], 5.31%; in the assay on Trypanosoma cruzi it was -1.57%; in [5] it was 0.699%. For the same compound, the Percent Effect in [6] was 1.15%; in the assay filed under Homo sapiens, -9.62%; in [7], -1.06%; in [8] it was 1.28%; in assay [9], 4.34%.
Consider `COc1c(CNCc2ccc(CN(C)C)cc2)c(C)nn1C`, for which the Percent Effect is 3.12% in assay [1]; -1.27% in assay [2]; 3.93% in assay [3]; 0.303% in [4]; 3.79% in the assay with Trypanosoma cruzi; 4.95% in assay [5]. Moreover, the Percent Effect in [6] was 9.26%; in the assay listed under Homo sapiens, -11.7%; in assay [7], -3.12%; in assay [8] it was 2.53%; in assay [9] it was -2.72%.
Take `COc1ccc(CN2C[C@@H](OCc3csc(C)n3)[C@H]3COC[C@H]32)cc1`: the Percent Effect is -4.6% in assay [1]; 2.74% in assay [2]; -10.5% in assay [3]; 0.865% in [4]; -2.78% in the assay with Trypanosoma cruzi; -0.399% in assay [5]. Besides, the Percent Effect in [6] is 2.65%; in the assay listed under Homo sapiens it was -6.15%; in [7] it was 2.08%; in [8], 8.64%; in [9], -3.52%.
Regarding `Cc1cnc2n(c1=O)CC(C(=O)Nc1cccc3cccnc13)CS2` (stereo unspecified), the Percent Effect was -3.5% in assay [1]; -2.74% in [2]; -76.9% in assay [3]; -1.76% in [4]; 5.88% in the assay with Trypanosoma cruzi; 0.455% in assay [5]. Further, the Percent Effect in assay [6] was 8.87%; in the assay filed under Homo sapiens it was 5.24%; in assay [7], 1.07%; in assay [8], 0%; in [9], -2.86%.
Turning to `CC(C)c1nn(C)c(N(C)C)c1CNCc1ccc2c(c1)OCO2`, the Percent Effect was -3% in assay [1]; 7.89% in assay [2]; -15.5% in assay [3]; 1.82% in [4]; -7% in the assay on Trypanosoma cruzi; 2.16% in assay [5]. The Percent Effect is -2.45% in [6]; -9% in the assay filed under Homo sapiens; -0.493% in assay [7]; 11.1% in assay [8]; 0.321% in assay [9].
As to `CCC(CC)c1cc(CNC(=O)N2CCCC(N(C)C)C2)on1` (stereo unspecified), the Percent Effect in assay [1] was -3.85%; in assay [2], 8.11%; in [3] it was -7.08%; in assay [4], 17.6%; in the assay with Trypanosoma cruzi, 6.55%; in assay [5], 0.248%. Moreover, the Percent Effect in assay [6] was 12.8%; in the assay listed under Homo sapiens, 7.88%; in assay [7] it was 6.45%; in [8], 13.6%; in assay [9] it was -6.35%.
With `CCc1noc(C2CCCCN2C(=O)c2ccn(C3CCCC3)n2)n1` (stereo unspecified), the Percent Effect in [1] was -3.89%; in assay [2] it was 20%; in [3], -10.1%; in assay [4], -4.33%; in the assay with Trypanosoma cruzi, 5.89%; in assay [5], -15.3%. Further, the Percent Effect was 13.7% in assay [6]; 24.3% in the assay filed under Homo sapiens; 9.52% in assay [7]; 12.8% in assay [8]; -15.7% in assay [9].
